Measured values: ChEMBL document CHEMBL4513216, “Probing the Open Global Health Chemical Diversity Library for Multistage-Active Starting Points for Next-Generation Antimalarials” (ACS Infect Dis, 2020)
The campaign covered roughly 65,000 compounds. About 2,100 (3.2%) showed an effect of 50% or more. The median lay at about -52%. The sample as a whole holds a higher share of strong results than the screen did.

The compounds below were run on Plasmodium falciparum (assay: Screen against P. falciparum Asexual Blood Stage (ABS), at 5uM). Details: tested at 5 uM.
Assay type: functional, Dd2

Row | SMILES | INHIBITION [%]
1 | O=C(c1cccc2cccnc12)N1CCCC(n2ccnc2)C1 (configuration not stated) | 55.4
2 | O=C(NC1CCC1)[C@H]1CCS(=O)(=O)[C@@H]2CN(CCc3ccccc3)C[C@H]12 | -96.2
3 | NC(=O)Cn1cc(NC(=O)N2CCN(c3ccccc3)CC2)cn1 | 63.7
4 | CC(C)(O)CCc1cccc(C(=O)NCc2cnn3cccnc23)c1 | -126
5 | COCC(=O)N1C[C@@H](CN2CCCN(C)CC2)[C@@H](CO)C1 | -37.6
6 | COCc1nc2ncc3c(=O)n(-c4ccccc4OC)ccc3n2n1 | -152
7 | O=C1CC(c2ccncc2)C2(CCN(C(=O)c3cccs3)CC2)N1 (configuration not stated) | -50.7
8 | CN(Cc1ccncn1)C(=O)C1(Oc2ccc(Cl)cc2)CCNCC1 | -74.1
9 | Cc1nn(C)c(N2CCOCC2)c1CNC1CCc2cc(F)ccc21 (configuration not stated) | 40.1
10 | Cc1ncc(C(=O)N2CCCC2(C)C(=O)N2CCOCC2)c(C)n1 (configuration not stated) | -32.2
11 | O=C1N(Cc2cccnc2)CCC12CCCN(c1ncccn1)C2 (configuration not stated) | -123
12 | COCCCN1CCN([C@@H]2c3ccccc3C3(CCNCC3)[C@H]2O)CC1 | -68.7
13 | COc1ccc(C(C)N(C)Cc2nc3c(cnn3C)c(=O)[nH]2)cc1 (configuration not stated) | 57.6
14 | Oc1cccc(CN2CCN(C3CCc4ccccc4C3)CC2)c1 (configuration not stated) | 14.6
15 | CC(C)Oc1cccc(CNC(Cc2ccsc2)c2nccs2)c1 (configuration not stated) | -29.2
16 | Cc1ccc(CNC(=O)c2ccc(=O)n(C)n2)c(OCC2CC2)c1 | -124
17 | Cc1ccnc(N2CCC(OCCN3CCCCC3)C2)n1 (configuration not stated) | -83.8
18 | CN(Cc1ccncc1)CC1CCCN(CCc2ccc(Cl)cc2)C1 (configuration not stated) | -23.8
19 | CC(C)OCCCN1CCCC(c2nc3ccccc3n2C(C)C)C1 (configuration not stated) | 56
20 | COCCN1CCC2(CC1)CCN(Cc1ccccn1)CC2 | 52.2
21 | CC(NC(=O)NCCCn1cncn1)c1ccncc1 (configuration not stated) | -85.1
22 | Fc1ccc(CN2CCCC(Cn3cncn3)C2)c2ncccc12 (configuration not stated) | -1.08
23 | CC(O)CN1CCC(CNCc2ccccc2C(F)(F)F)CC1 (configuration not stated) | 48.3

Row | SMILES | INHIBITION [%]
24 | Cc1cnn(CC(C)NCc2ccc(OCC(N)=O)cc2)c1 (configuration not stated) | -49.9
25 | Cc1ccc(OCc2nnc(SCC3CCCN(C)C3)o2)cc1 (configuration not stated) | 29.8
26 | FC1(F)CCN(Cc2ccncc2)CC12CCN(c1cccnc1)C2 (configuration not stated) | 19.1
27 | NCC1CN(C(=O)c2cccc(-n3cccn3)c2)CCO1 (configuration not stated) | -21.2
28 | O=C1Nc2ccccc2CN(CC=Cc2ccccc2)C12CCNC2 (configuration not stated) | 60.2
29 | CN1CCOC(CNC(=O)C2(c3cccc(C(F)(F)F)c3)CCCC2)C1 (configuration not stated) | 55.9
30 | CN1CC2(CCCN(c3nc(N)nc4c3CCCC4)C2)OC1=O (configuration not stated) | -29.7
31 | COc1nc2ccn(CCc3cnccn3)c(=O)c2cc1C#N | -11.9
32 | Cn1cc(C(=O)N2CCCC(c3cnccn3)C2)cn1 (configuration not stated) | -55.6
33 | Cc1noc(C)c1CN(C)C(=O)NC1CCN(C2CC2)CC1 | -155
34 | Nc1nc(NCCO)cc(N2CCc3c([nH]c4ccccc34)C2)n1 | 61.3
35 | Cc1cnc(N2CCC3(CC2)CC3CN(C)Cc2cccnc2)nc1 (configuration not stated) | -28
36 | COCCOCC(=O)N1C[C@@H]2CC[C@H](Oc3ccccc3)[C@@H]2C1 | -114
37 | COCC(=O)NC(c1ccc(Cl)cc1)C(F)(F)F (configuration not stated) | 7.67
38 | COC[C@]1(O)CCN(C2CCN(c3ccc(Cl)cc3)CC2)CC1(C)C | 34.4
39 | CCCc1cc(CNC2CCN(c3cc(C)nc(N)n3)CC2)on1 | -44.2
40 | COc1ccc(CN(C)[C@@H]2COC[C@H]2c2ccc(F)cc2)c(OC)c1 | 9.39
41 | COc1ccccc1C(=O)N1CCNCC1C(N)=O (configuration not stated) | -114
42 | CC(=O)N1CCCC2(C1)CN(C(=O)C1CCCCC1)CCO2 (configuration not stated) | -104
43 | Fc1ccc(CN2CCCC3(COCCN(Cc4c[nH]nn4)C3)C2)cc1 (configuration not stated) | 61.7
44 | CCOC(=O)C1CCN(C(=O)CN2CCCC2c2cc(C)no2)CC1 (configuration not stated) | -126
45 | CCn1ncc2c1CCCC2NCc1cccc2c1OCO2 (configuration not stated) | -116
46 | CN(C)CCO[C@@H]1CC[C@H]2[C@H]1OCCN2C(=O)c1ccnnc1 | -24.7

Row | SMILES | INHIBITION [%]
47 | CC(C)n1c(C2CCCN(CC(N)=O)C2)nc2ccccc21 (configuration not stated) | -23.5
48 | Cc1csc2ncnc(N3CCC(Cn4cc(C(C)(C)N)nn4)CC3)c12 | 35
49 | O=S(=O)(C1CC1)N1CCC2(COCc3cnc(NCC4CC4)nc32)C1 (configuration not stated) | -35.7
50 | CCS(=O)(=O)N1Cc2ncn(C)c2C(COCC2CCOCC2)C1 (configuration not stated) | -46.6
51 | CCC[C@@H]1CN(C(=O)c2ccccc2-c2ccccc2)C[C@H]1N(C)C | 22.2
52 | CC(=O)NCc1nn(C)c2c1CN(Cc1ccsc1)C2 | -24.6
53 | Cc1cccc(-c2noc(Cn3nc(C(N)=O)ccc3=O)n2)c1 | -165
54 | CC(=O)N1CCC2(C1)c1ccccc1S(=O)(=O)N2C (configuration not stated) | -56.8
55 | Cc1ccc(CN(Cc2ccncc2)C2CC(C)(C)NC(C)(C)C2)o1 | 66.9
56 | COc1ccccc1NC(=O)N(CCO)Cc1ccsc1 | -19.5
57 | Cc1ccc(C(=O)N2CCOC3(CCCC3)C2)c(=O)[nH]1 | -106
58 | Cc1nn(C)c(C)c1CN(C)CC1(O)CCCN(C)C1 (configuration not stated) | -56.8
59 | Cc1occc1C(=O)N1CCC2(CCN(Cc3ccccn3)C2=O)C1 (configuration not stated) | -30.7
60 | Cc1cc2n(n1)CC(CNCc1cnn(-c3ccccc3)c1)CN2 (configuration not stated) | -71.4
61 | CCCN1CCCn2c(nc(CNC(=O)c3nccn3C)cc2=O)C1 | -91.8
62 | Cn1ncc2c(NC3CCC(N)CC3)nc(C(C)(C)C)nc21 (configuration not stated) | 65.3
63 | CN1CCCN(c2ccc(F)cc2CNC(=O)c2cccnc2)CC1 | -51.5
64 | O=C(CCN1CCCC1C1CCCCC1)N1CCc2sccc2C1 (configuration not stated) | 59.9
65 | c1nc(N2CCCC2)cnc1C1CCNCC1 | -135
66 | O=C(CNCCn1cccn1)NCC1(c2ccccc2)CCC1 | -77
67 | CCC1=NN2C(=N)C(=Cc3cccn3-c3cccc(Cl)c3)C(=O)N=C2S1 | -39.1
68 | Cc1cccc(CN2CCc3c(COCC(=O)N(C)C)nn(C)c3C2)n1 | -107
69 | CC(C)NC(=O)C1(Cc2ccccc2-c2cccs2)CCNC1 (configuration not stated) | 68.3

Row | SMILES | INHIBITION [%]
70 | CC(CN1CCC(c2ccccc2)CC1)n1cnc2ccccc21 (configuration not stated) | 3.15
71 | CCC(CN1CCCC1)NC(=O)C1(c2ccc(F)cc2)CC1 (configuration not stated) | 59.1
72 | c1ncc(-c2ccc(C3CNCCO3)nc2)cn1 (configuration not stated) | -94.8
73 | CC(=O)c1ccc(NC(=O)c2ccc3c(c2)C2(CCCCC2)CN3)cc1 | 20.8
74 | COCc1ccccc1CNc1nnc(C)c(C)c1C#N | -155
75 | COCc1ccccc1CNCc1c(C)nn(C)c1N(C)C | -36.8
76 | Cc1cnc(CCNc2cccc(CC3CCCNC3)n2)s1 (configuration not stated) | 65.5
77 | CCCN1CCC(CNC(=O)C2(c3ccccc3)CCC2)C1 (configuration not stated) | 66.3
78 | COc1ccccc1CCN1CCCC(CN(C)Cc2c[nH]c(C)n2)C1 (configuration not stated) | 67.4
79 | CCOC(=O)N1CCN(c2nc(CCN)nc3sc(C)c(C)c23)CC1 | 66.1
80 | CCOc1ncccc1CNc1nnc(C)c(C)c1C#N | 60
81 | Cc1nn(-c2ccccc2)c(C)c1-c1ccnc(N2CCC(O)CC2)n1 | -309
82 | O=C(CCCc1cccs1)N1CCC(N2CCNC2=O)CC1 | -185
83 | COCC(=O)N1CCCC1c1ccc(C(=O)NCCN2CCCCC2)s1 (configuration not stated) | -139
84 | Cc1cc(C(C)C(=O)N2CCCN(Cc3cscn3)CC2)c(C)o1 (configuration not stated) | -136
85 | CC(C)N1CCCN(c2nc(-c3cccnc3)nc3c2cnn3C)CC1 | 43.8
86 | Cc1ncsc1C(=O)NCc1ccnc(N2CCN(C)CC2)c1 | 62.9
87 | Cc1cccnc1C(Cc1ccsc1)NCc1cnc(N(C)C)nc1 (configuration not stated) | 66.6
88 | Cc1cc(Cl)cc(C)c1CNC1CCN(CC(=O)N(C)C)CC1 | 54.4
89 | Cc1ccc2c(c1)C(NC(=O)N(C)C)CC21CCN(C(C)C)CC1 (configuration not stated) | -82
90 | COc1cccc([C@H]2CN(CCCS(=O)(=O)N(C)C)C[C@@H]2N)c1 | -56.8
91 | COCC1CCN(c2ccnc3ccsc23)C1 (configuration not stated) | 45.4
92 | CC(=O)N1CCCC1c1cncc(Oc2ccc(F)cc2)n1 (configuration not stated) | -118

Row | SMILES | INHIBITION [%]
93 | Cc1ccc(C(=O)N2CCC(c3n[nH]c(C4CC4)n3)CC2)cc1F | -91.9
94 | CC(C)CC(=O)N(C)Cc1nc(C(F)(F)F)cs1 | -49.5
95 | COCCCNC(=O)Cc1nc(-c2ccncc2)n[nH]1 | -95.8
96 | c1coc(-c2noc(CN3CCCC(Cn4cncn4)C3)n2)c1 (configuration not stated) | -29
97 | CC1(C)CN(Cc2c[nH]c(CC3CCCC3)n2)CC[C@]1(C)O | -29.5
98 | O=S(=O)(c1ccccc1)N1CCC2(CCCN2Cc2cccnc2)C1 (configuration not stated) | -12
99 | CCn1c(CN2CCN(CCOC)CC2)nc2c(F)cccc21 | 68.6
100 | CC(=O)N(Cc1ncc(C(C)C)o1)C1CCN(Cc2ccno2)C1 (configuration not stated) | 45.7
101 | Cc1csc(C(=O)N2CCC(O)(CN3CCc4ccccc4C3)C2)c1 (configuration not stated) | -1.9
102 | CN(C)C(=O)COCc1cncc2c1CCN(Cc1ccccn1)C2 | 25.8
103 | CC(Nc1ccc(C#N)cc1F)c1cccc(S(N)(=O)=O)c1 (configuration not stated) | -49.5
104 | COc1ncccc1CNCc1c(C(C)C)nn(C)c1N(C)C | 11
105 | CN(C)C(=O)CN1C[C@H]2CC[C@@H](C1)N(Cc1cccc(Cl)c1Cl)C2 | 30.9
106 | CN(C)CC(=O)N1CCC2(CCc3ccc(-c4ccncc4)cc32)CC1 | -41.7
107 | COC[C@@H]1CC[C@H]2[C@H](CCN2S(=O)(=O)c2ccc(C)cc2)O1 | -3.1
108 | O=C(c1cccc(-n2cccn2)c1)N1CCCOC(Cn2cccn2)C1 (configuration not stated) | -33.9
109 | CC(C)c1cccc(NC(=O)Cn2c(=O)n(C)c(=O)c3sccc32)c1 | -34.2
110 | Cc1noc(C)c1-c1ccnc(C2CCNCC2)c1 | -51.7
111 | CCN1CCn2c(C)cnc2C12CCN(C(=O)C(C)C)CC2 | -51.6
112 | c1cc(-c2cnccn2)cc(-c2ccn(CCN3CCCC3)n2)c1 | 69.1
